Bioassay records deposited in PubChem BioAssay by several laboratories.
PP1 inh = PP1-alpha phosphatase inhibitors, primary screen, counter-screen for PP5 inhibitor project, biochemical, fluorescence, OMFP substrate, single point; AID 2235, 2010; 320,000 tested, 0.9% active; purified PP1alpha; Serine/threonine-protein phosphatase PP1-alpha catalytic subunit (Homo sapiens), P62136; inhibition, % at 6.7 µM;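 active = inhibition above the mean inhibition of all tested compounds plus 3 SD, computed separately for each screening campaign, cut at about 15% in these data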
IDE inh = human IDE inhibitors in live cells, primary screen, fluorescence polarization, HEK cells, FAbetaB substrate; FAbetaB cleavage; inhibition, % at 5.59 µM; Insulin-degrading enzyme (Homo sapiens), P14735; 320,000 tested, 0.41% active;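 active = percent inhibition above the average of all tested compounds plus 3 SD, set per screening campaign, cut at about 16% in these data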;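 also: IDE supplied by intact live HEK cells; FP after avidin binding of uncleaved biotin substrate so inhibition keeps polarization high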
Target sequence (P14735 whole entry, looked up): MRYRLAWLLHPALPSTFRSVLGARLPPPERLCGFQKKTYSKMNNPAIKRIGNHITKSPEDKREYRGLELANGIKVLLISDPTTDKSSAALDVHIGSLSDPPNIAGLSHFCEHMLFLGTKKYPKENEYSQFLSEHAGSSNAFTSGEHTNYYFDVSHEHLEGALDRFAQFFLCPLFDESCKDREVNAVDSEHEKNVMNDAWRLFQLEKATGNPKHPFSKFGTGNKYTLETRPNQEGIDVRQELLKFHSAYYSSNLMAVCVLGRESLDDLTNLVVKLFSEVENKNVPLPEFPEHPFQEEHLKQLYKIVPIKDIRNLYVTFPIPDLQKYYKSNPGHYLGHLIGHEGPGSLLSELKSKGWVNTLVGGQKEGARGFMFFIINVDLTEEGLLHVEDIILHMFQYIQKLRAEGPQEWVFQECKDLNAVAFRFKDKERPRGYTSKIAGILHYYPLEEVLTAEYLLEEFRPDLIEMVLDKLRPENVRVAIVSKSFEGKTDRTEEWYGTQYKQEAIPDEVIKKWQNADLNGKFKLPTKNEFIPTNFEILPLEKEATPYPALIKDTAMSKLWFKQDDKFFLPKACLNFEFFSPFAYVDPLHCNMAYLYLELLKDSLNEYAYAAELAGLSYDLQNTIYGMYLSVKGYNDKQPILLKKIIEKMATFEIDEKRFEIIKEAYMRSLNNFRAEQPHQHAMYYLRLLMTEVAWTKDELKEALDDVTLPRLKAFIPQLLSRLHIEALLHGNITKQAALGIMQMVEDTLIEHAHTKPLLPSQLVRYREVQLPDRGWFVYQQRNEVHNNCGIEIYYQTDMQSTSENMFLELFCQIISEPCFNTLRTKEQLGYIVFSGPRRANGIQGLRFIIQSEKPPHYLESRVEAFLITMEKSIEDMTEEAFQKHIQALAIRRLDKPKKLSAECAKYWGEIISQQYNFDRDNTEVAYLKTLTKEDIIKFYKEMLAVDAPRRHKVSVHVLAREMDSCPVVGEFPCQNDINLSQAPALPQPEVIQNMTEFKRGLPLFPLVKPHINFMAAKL
Exocytosis inh = LAMP-1 surface exposure blockers, TALL-104 cells – cell-based, flow cytometry, MLPCN library, primary screen; 360,000 tested, 0.66% active; inhibition, % at 10 µM; TALL-104 LAMP-1 surface exposure; cells stimulated with thapsigargin and PMA;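 active = inhibition above about 55%, limit read from the data; inconclusive = no clear call, values can overlap the other calls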
IDE cell activ = human IDE activators in live cells, primary screen, fluorescence polarization, HEK cells, FAbeta-B substrate | AID 493087, 2011 | FAbeta-B cleavage; 0% vehicle, 100% cell-free pure enzyme wells | Insulin-degrading enzyme (Homo sapiens), P14735 | 340,000 tested, 0.073% active | activation, % at 5.96 µM;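 active = activation above the mean of all tested compounds plus 3 SD, set per screening campaign, cut at about 17% in these data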
SKKanGAS inh = S. pyogenes SKKanGAS growth inhibitors in kanamycin, primary screen, streptokinase expression inhibitor project, SKKanGAS strain, BacTiter-Glo luminescence | 6 h | inhibition, % at 7.5 µM | 300,000 tested, 1.3% active | AID 1662, 2009;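 active = mean replicate score, as percent of positive control median, at least 50; inconclusive = mean below 50 but one replicate at or above 50; inactive = mean and every replicate below 50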;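 also: strain carries kanamycin resistance gene driven by streptokinase promoter and grows in 40 µg/ml kanamycin; loss of luminescence reflects streptokinase promoter inhibition or plain growth inhibition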
PP5 inh = PP5 phosphatase inhibitors, primary screen, biochemical, fluorescence. Serine/threonine-protein phosphatase 5 (Homo sapiens), P53041. purified PP5c, OMFP substrate fluorescence. inhibition, % at 6.7 µM. 320,000 tested, 0.18% active. AID 1987, 2009;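 active = inhibition above the campaign's mean inhibition across all tested compounds plus 3 SD, cut at about 9.5% in these data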
Hits are given with their value; . = inactive; ? = inconclusive; / = not tested or not shown. The list is not random: actives were taken first. Their share in the collection is about 2.8%.

SMILES	PP1 inh	IDE inh	Exocytosis inh	IDE cell activ	SKKanGAS inh	PP5 inh
COc1ccc(/C=C2\Sc3ccc(C(=O)N4CCCC4)cc3N(C)C2=O)cc1OC	.	.	.	.	100	.
Cc1ccc(C)n1Cc1ccc(C(=O)O)cc1	18	.	.	.	/	.
CCNC(=S)NNC(=O)c1cc(-c2cccc(OC)c2)nc2ccccc12	.	.	.	.	.	.
CCOc1ccc2c(c1)nc(SCC(=O)c1cccs1)n2C	.	.	.	.	.	.
Cc1nn(-c2ccccc2)c(Cl)c1/C=N/Nc1nc2ccccc2n1C	.	.	89.5	.	.	.
COCCn1cnc2c1c(=O)n(CC(=O)OCC(=O)NCC(F)(F)F)c(=O)n2Cc1ccccc1	.	.	.	.	.	.
CCOC(=O)c1c2c3c(c(Cl)ccc3[nH]c1=O)C(=O)c1ccccc1-2	/	/	92	/	.	/
c1ccc(-c2nc(N3CCOCC3)c3ccccc3n2)nc1	.	.	.	.	.	.
CCOC(=O)C1(C(=O)OCC)NC(=O)CC1C(C)C (centres undefined)	/	/	.	.	/	/
CCc1nccn1CCC(=O)NC1CC(C)(C)Cc2c1cnn2-c1cccc(F)c1 (centres undefined)	.	.	.	.	.	.
O=C(Nc1cccc(Cl)c1)Nc1cc(S(=O)(=O)N2CCCCC2)ccc1Cl	.	.	.	.	54	.
CCc1cccc(CC)c1NC(=O)c1cccc(NC(=O)c2ccccc2)c1	.	.	.	.	.	.
NC1=NC2CS(=O)(=O)CC2S1 (centres undefined)	.	.	.	.	.	.
O=C(Nc1cccc(C(F)(F)F)c1)c1cccnc1N1CCN(c2ccccc2)CC1	.	.	.	.	51	.
CC(C)Cn1c(/C=N/Nc2nc3ccccc3[nH]2)nc2ccccc21	/	/	.	.	96.6	/
Nc1ccc(O)c2c1C(=O)c1ccccc1C2=O	.	.	.	.	.	.
Cc1ccc(C(CCNC(C)c2cccs2)c2ccco2)cc1 (centres undefined)	.	.	.	.	.	.
CC1(OC(=O)C2CCCC2)C(=O)C=C2C=C(c3ccsc3)N(CCc3c[nH]c4ccccc34)C=C2C1=O (centres undefined)	17	.	.	.	.	.
COc1ccccc1Cn1c(=S)[nH]c2cc(C(=O)N3CCCC(C)C3)ccc2c1=O (centres undefined)	/	/	.	/	/	/
COc1cccc(N2CCN(c3ncnc4c3[nH]c3ccccc34)CC2C)c1 (centres undefined)	.	25	/	/	.	.
CN1C(=O)/C(=C/c2ccc(C(F)(F)F)cc2)Sc2ccc(C(=O)N3CCN(c4ccccn4)CC3)cc21	.	.	.	.	104	.
CCCCn1c(SCC(=O)N2CCC(C)CC2)nc2ccsc2c1=O	.	.	.	.	.	.
O=C(O)c1cccnc1SC1CC(=O)N(c2ccc(OC(F)F)cc2)C1=O (centres undefined)	15.7	.	.	.	.	.
CC1CCN(c2ccccc2NC(=O)c2ccc(Br)o2)CC1	.	.	.	.	88	.
CCOC(=O)C1=C(C)OC(=CC=Cc2ccccc2)C1=O	/	/	.	/	/	/
O=C(O)c1cccc(NC(=S)N/N=C/c2ccccc2OCc2ccc(Br)cc2)c1	17.0	.	.	.	.	.
Cc1ccc(Cl)cc1N1CCN(C(=O)CCS(=O)(=O)c2ccc3c(c2)NC(=O)CO3)CC1	.	.	.	.	.	.
COC(=O)C1=C(C)N(c2ccc(S(N)(=O)=O)cc2)C(=O)C1	.	.	.	.	.	.
CCOC(=O)/C(=N/Nc1ccccc1)c1csc(Nc2ccccc2)n1	.	.	.	.	91	.
